# Laboratory results published in PubChem BioAssay (NCATS).
# Records with an inconclusive call do not appear. A call without a number means that no potency is given here. Activity calls are given as the source filed them. Calls follow the shape of the dose curve; as a rule, active = well fitted inhibition curve with a large enough effect; inconclusive = small, poorly fitted or top-dose-only effect; inactive = flat fitted curve, though single readings scatter.
# Tested on: TAB109
# Assay: qHTS profiling for inhibitors of Plasmodium falciparum proliferation (AID 504749); also: nearly all actives have a fitted effect of over 60% in size
# Conditions: P. falciparum in erythrocytes, SYBR Green DNA, 72 h; series mostly up to 28.7 µM
# In short: (§1)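 SYBR Green fluorescence (ex 485 nm, em 535 nm) reports parasite DNA after 72 h compound exposure of infected red cells at 0.3% parasitemia, 2.5% hematocrit; signal normalized to 0.29 uM artemisinin and vehicle wells.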
# Potency is read from the fitted curve at half-maximal effect.
row,Compound,Potency
1,CCCCN1CCCC[C@H]1C(=O)Nc1c(C)cccc1C,inactive
2,C[C@@H]1CN(c2c(F)c(F)c3c(=O)c(C(=O)O)cn(C4CC4)c3c2F)C[C@H](C)N1,inactive
3,Cc1cc(N)c2ccccc2[n+]1CCCCCCCCCC[n+]1c(C)cc(N)c2ccccc21,4470 nM (active)
4,O=C(O)[C@@H]1CSCN1,inactive
5,Nc1ccc(S(=O)(=O)Nc2nccs2)cc1,inactive

# Tested on: TAB113
# Assay: as above
# Conditions: P. falciparum in erythrocytes, SYBR Green DNA, 72 h; series mostly up to 28.7 µM
# In short: as §1
row,Compound,Potency
1,CCCCN1CCCC[C@H]1C(=O)Nc1c(C)cccc1C,inactive
2,C[C@@H]1CN(c2c(F)c(F)c3c(=O)c(C(=O)O)cn(C4CC4)c3c2F)C[C@H](C)N1,inactive
3,Cc1cc(N)c2ccccc2[n+]1CCCCCCCCCC[n+]1c(C)cc(N)c2ccccc21,126 nM (active)
4,O=C(O)[C@@H]1CSCN1,inactive
5,Nc1ccc(S(=O)(=O)Nc2nccs2)cc1,inactive
